# Test results: PubChem BioAssay
# For some of these results: Potency and affinity values are given separately. Active and inactive are the calls of the source.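 Rule for the calls, unless noted: active = fluorescence ratio normalized to control raised more than 50% in primary screen plus both repeat runs; inactive = the rest.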
# How the values were obtained:
# [1] = test system: TRPC4 beta (transient receptor potential cation channel C4), mouse; assay: TRPC4 cation channel opening, retest – cell-based, Fluo4 calcium, HEK293 TRPC4beta/mu-opioid, duplicates, 10 µM, confirmation (AID 2426); conditions: Fluo4 calcium fluorescence, at 10 µM; stronger effect = higher value
# [2] = test system: transient receptor potential cation channel C4 beta (TRPC4), mouse; assay: TRPC4 cation channel opening, second retest – cell-based, second round, Fluo4, HEK293 TRPC4beta/mu-opioid, 1 µM, confirmation (AID 2461;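 active = primary screen active and over 50% activation in each of two duplicate runs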); conditions: Fluo4 calcium fluorescence, at 1 µM; stronger effect = higher value
# [3] = test system: TRPC4 (transient receptor potential cation channel C4 beta), mouse; assay: potentiation of DAMGO EC20 TRPC4 response – cell-based, second round, Fluo-4, HEK293 TRPC4beta/mu-opioid, 1 µM, confirmation (AID 2554;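 active = primary screen hit whose fluorescence ratio, in both repeats, exceeds the weak agonist control mean by 3 SD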); conditions: DAMGO EC20, Fluo-4 calcium flux, at 1 µM; stronger effect = higher value
# [4] = test system: TRPC4 beta (transient receptor potential cation channel C4), mouse; assay: potentiation of DAMGO EC20 TRPC4 response – cell-based, Fluo-4, HEK293 TRPC4beta/mu-opioid, confirmation (AID 2555;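 active = primary screen hit whose calcium fluorescence ratio, in both repeats, exceeds the weak agonist control mean by 3 SD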); conditions: DAMGO EC20, Fluo-4 calcium flux, at 10 µM; stronger effect = higher value
# [5] = molecular target: Short transient receptor potential channel 4 (Mus musculus) (UniProt Q9QUQ5); assay: blockers of DAMGO-evoked TRPC4 calcium flux – cell-based, Fluo4, HEK293 TRPC4beta/mu-opioid, confirmation (AID 2636;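 active = calcium signal cut by more than 3 SD below the full-agonist control yet still positive, in both repeats and the earlier primary screen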); conditions: at 10 µM; stronger effect = higher value
# [6] = molecular target: Short transient receptor potential channel 4 (Mus musculus) (UniProt Q9QUQ5); assay: blockers of DAMGO-evoked TRPC4 calcium flux – cell-based, second round, Fluo4, HEK293 TRPC4beta/mu-opioid, 1 µM, confirmation (AID 2637;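 active = calcium signal ratio cut to more than 3 SD under the fully stimulated control mean yet still positive, in both repeats and the primary screen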;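 for inhibition: percent of integrated ratio relative to wells lacking test compound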); conditions: at 1 µM; stronger effect = higher value
# [7] = molecular target: Short transient receptor potential channel 4 (Mus musculus) (UniProt Q9QUQ5); assay: calcium entry via TRPC4 opening agents – cell-based, HEK293 TRPC4/mu-opioid, Fluo-4 calcium, dose response (AID 434937;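 active = primary screen activator hit with a dose response curve and TRPC4 channel activation at any tested dose; inactive = no activation, no dose response, or not a primary hit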)
# [8] = molecular target: Short transient receptor potential channel 4 (Mus musculus) (UniProt Q9QUQ5); assay: potentiation of DAMGO-evoked TRPC4 calcium signal – cell-based, HEK293 TRPC4/mu-opioid, Fluo-4 calcium, EC20 DAMGO, dose response (AID 434941;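 active = earlier screen potentiator hit that boosts the TRPC4 ion channel at some dose, with a dose response; inactive = no potentiation, no dose response, or not a prior hit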;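 note: calcium entry triggered by an EC20 dose of DAMGO at the co-expressed mu-opioid receptor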)
# [9] = molecular target: Short transient receptor potential channel 6 (Mus musculus) (UniProt Q61143); assay: TRPC6 blockade by TRPC4 inhibitor hits – cell-based, HEK293, membrane potential dye, duplicate, selectivity assay for TRPC4 inhibitor project, confirmation (AID 434948;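 active = active in primary screen and both duplicates, each dropping signal beyond three positive-control SD with fluorescence still positive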); conditions: HEK293 TRPC6, membrane potential dye fluorescence, at 10 µM, stimulated with maximal-effect acetylcholine; stronger effect = higher value
# [10] = molecular target: Short transient receptor potential channel 6 (Mus musculus) (UniProt Q61143); assay: TRPC6 opening by TRPC4 activator hits – cell-based, HEK293, membrane potential dye, duplicate, selectivity assay for TRPC4 activator project, confirmation (AID 434950;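 active = membrane potential signal rise above negative control mean plus 3 SD in both duplicates, also active in the earlier TRPC4 screen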); conditions: HEK293 TRPC6, membrane potential fluorescence, at 10 µM; activation: stronger effect = higher value; outcome: activation
# [11] = molecular target: Short transient receptor potential channel 6 (Mus musculus) (UniProt Q61143); assay: positive modulators of mouse TRPC6 channel – HEK293 cells, membrane potential dye, duplicate, selectivity assay for TRPC4 potentiator project, confirmation (AID 434952;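 active = compound raising the membrane signal above positive-control mean plus 3 SD in both repeats, and a primary screen hit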); conditions: HEK293 TRPC6, membrane potential dye fluorescence, at 10 µM, maximal acetylcholine added after compound; stronger effect = higher value
# [12] = molecular target: Short transient receptor potential channel 4 (Mus musculus) (UniProt Q9QUQ5); assay: calcium flux activators in TRPC4/5HT1a cells, counter-screen for TRPC4 activator project, cell-based, second counter screen, HEK293 TRPC4/5HT1a, Fluo-4 (AID 434977;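 active = calcium signal rise above buffer-control mean plus 5 SD in both duplicates, and also a hit in the primary screen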); conditions: Fluo-4 calcium flux, at 10 µM; stronger effect = higher value
# [13] = serotonin-gated TRPC4 signal block – cell-based, second counter screen, HEK293 TRPC4/5HT1a, Fluo-4, counter-screen for TRPC4 inhibitor project, confirmation (AID 434978;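 active = primary screen active whose calcium signal fell more than 3 SD beyond the full-serotonin control mean in both duplicate plates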;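 for outcome: serotonin given first at submaximal then at maximal dose after compound preincubation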); conditions: Fluo-4 calcium flux, at 10 µM, serotonin added to trigger calcium flux; stronger effect = higher value
# [14] = test system: TRPC4 (mouse), co-expressed with 5HT1a in HEK293; assay: enhancement of serotonin-evoked TRPC4 response – cell-based, second counter screen, HEK293 TRPC4/5HT1a, Fluo-4, counter-screen for TRPC4 potentiator project, confirmation (AID 434979;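 active = signal rise over 3 SD above mean of control wells given weak agonist, in both repeats and first screen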); conditions: Fluo-4 calcium flux, at 10 µM, serotonin added at its EC20 dose; stronger effect = higher value
# [15] = nonspecific calcium rise without TRPC4 – cell-based, HEK293 mu-opioid receptor line, counter-screen for TRPC4 activator project, confirmation (AID 449723;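 active = hit in primary screen, with calcium signal over 5 SD above buffer well mean in both duplicates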;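 note: counter screen cells carry the mu-opioid receptor alone and lack TRPC4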); conditions: HEK293 mu-opioid cells, Fluo-4 calcium fluorescence, at 10 µM; stronger effect = higher value
# [16] = nonspecific potentiation of DAMGO calcium response – cell-based, HEK293 mu-opioid receptor line, counter-screen for TRPC4 allosteric potentiator project, confirmation (AID 449724;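 active = calcium signal rise more than 3 SD above the low-dose agonist control mean, in both duplicate plates and the primary screen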); conditions: HEK293 mu-opioid receptor cells, Fluo-4 calcium flux, at 10 µM, compound added before EC20 DAMGO stimulus; stronger effect = higher value
# Sequence of Short transient receptor potential channel 6 (Mus musculus) (Q61143 whole entry, looked up): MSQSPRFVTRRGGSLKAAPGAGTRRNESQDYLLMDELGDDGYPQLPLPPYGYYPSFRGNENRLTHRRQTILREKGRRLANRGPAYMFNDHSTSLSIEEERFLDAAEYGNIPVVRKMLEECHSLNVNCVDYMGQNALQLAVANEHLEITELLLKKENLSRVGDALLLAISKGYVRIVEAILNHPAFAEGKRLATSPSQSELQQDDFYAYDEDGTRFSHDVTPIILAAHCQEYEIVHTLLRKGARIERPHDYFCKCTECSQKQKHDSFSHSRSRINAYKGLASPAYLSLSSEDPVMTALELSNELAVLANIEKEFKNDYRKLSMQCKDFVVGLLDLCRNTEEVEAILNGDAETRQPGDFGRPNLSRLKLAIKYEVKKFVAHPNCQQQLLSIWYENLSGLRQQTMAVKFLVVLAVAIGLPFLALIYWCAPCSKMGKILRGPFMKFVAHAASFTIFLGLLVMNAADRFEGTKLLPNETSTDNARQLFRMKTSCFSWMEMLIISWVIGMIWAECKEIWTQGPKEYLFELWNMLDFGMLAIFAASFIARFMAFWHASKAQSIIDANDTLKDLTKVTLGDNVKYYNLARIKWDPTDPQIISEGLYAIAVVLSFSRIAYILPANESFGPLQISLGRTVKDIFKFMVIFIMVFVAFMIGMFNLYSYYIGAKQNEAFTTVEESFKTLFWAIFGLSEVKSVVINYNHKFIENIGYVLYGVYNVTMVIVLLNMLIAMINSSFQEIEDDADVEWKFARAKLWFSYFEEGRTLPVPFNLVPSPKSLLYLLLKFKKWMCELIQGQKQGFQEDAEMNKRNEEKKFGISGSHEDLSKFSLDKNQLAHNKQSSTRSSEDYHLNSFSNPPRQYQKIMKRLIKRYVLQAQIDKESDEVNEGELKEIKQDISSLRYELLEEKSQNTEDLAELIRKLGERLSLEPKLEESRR
# Sequence of Short transient receptor potential channel 4 (Mus musculus) (Q9QUQ5 whole entry, looked up): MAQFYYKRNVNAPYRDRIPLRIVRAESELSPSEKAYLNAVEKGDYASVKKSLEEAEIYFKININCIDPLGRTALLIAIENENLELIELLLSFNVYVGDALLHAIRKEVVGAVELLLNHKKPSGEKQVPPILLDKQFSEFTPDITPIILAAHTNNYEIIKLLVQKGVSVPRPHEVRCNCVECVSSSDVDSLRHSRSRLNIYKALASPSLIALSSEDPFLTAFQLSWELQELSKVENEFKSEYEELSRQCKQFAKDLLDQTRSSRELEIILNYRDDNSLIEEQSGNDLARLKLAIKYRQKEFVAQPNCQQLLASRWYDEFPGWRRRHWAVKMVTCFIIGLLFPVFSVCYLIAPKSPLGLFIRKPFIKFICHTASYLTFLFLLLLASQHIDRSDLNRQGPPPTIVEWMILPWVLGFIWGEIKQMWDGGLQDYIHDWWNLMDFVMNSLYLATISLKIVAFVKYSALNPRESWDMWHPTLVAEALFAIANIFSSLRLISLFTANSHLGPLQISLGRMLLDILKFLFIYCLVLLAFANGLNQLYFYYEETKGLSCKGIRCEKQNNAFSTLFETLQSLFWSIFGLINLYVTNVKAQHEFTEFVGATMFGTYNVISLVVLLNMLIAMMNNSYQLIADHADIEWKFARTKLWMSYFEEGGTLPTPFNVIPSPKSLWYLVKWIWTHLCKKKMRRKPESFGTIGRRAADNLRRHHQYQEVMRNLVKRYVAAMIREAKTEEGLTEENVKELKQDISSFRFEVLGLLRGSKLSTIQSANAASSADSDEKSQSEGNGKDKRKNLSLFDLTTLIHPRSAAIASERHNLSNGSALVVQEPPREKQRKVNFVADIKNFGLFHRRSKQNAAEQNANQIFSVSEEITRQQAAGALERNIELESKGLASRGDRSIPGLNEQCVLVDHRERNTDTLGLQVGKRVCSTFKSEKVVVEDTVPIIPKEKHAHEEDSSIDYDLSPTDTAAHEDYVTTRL
Structure (SMILES),outcome [1],outcome [2],outcome [3],outcome [4],outcome [5],outcome [6],outcome [7],outcome [8],outcome [9],outcome [10],outcome [11],outcome [12],outcome [13],outcome [14],outcome [15],outcome [16],inhibition [5],inhibition [13],inhibition [6],inhibition [9]
Cc1cccc2cc(CN(CCCN(C)C)C(=S)NCCc3ccccc3)c(=O)[nH]c12,inactive,inactive,inactive,inactive,inactive,inactive,inactive,inactive,inactive,inactive,inactive,inactive,inactive,inactive,inactive,inactive,–,–,–,–
O=C(CSc1nc2[nH]ncc2c(=O)n1-c1ccccc1Br)NCc1ccccc1Cl,inactive,inactive,inactive,inactive,inactive,inactive,inactive,inactive,inactive,inactive,inactive,inactive,inactive,inactive,inactive,inactive,–,–,–,–
O=C(COC(=O)C1CC1)Nc1nc(-c2ccc(F)c(F)c2)cs1,inactive,inactive,inactive,inactive,–,inactive,inactive,inactive,inactive,inactive,inactive,inactive,–,inactive,inactive,inactive,70% (active),41.5% (active),–,–
CCc1ccccc1NC(=S)N(CCCN(C)C)Cc1cc2cc3c(cc2[nH]c1=O)OCO3,inactive,inactive,inactive,inactive,–,–,inactive,inactive,inactive,inactive,inactive,inactive,–,inactive,inactive,inactive,94% (active),19.9% (active),92% (active),–
Cc1ccc(CNC(C)c2ccccc2)cc1 (stereo unspecified),inactive,inactive,inactive,inactive,–,inactive,inactive,inactive,inactive,inactive,inactive,inactive,–,inactive,inactive,inactive,92% (active),30.6% (active),–,–
COc1cc(C(=O)N(CCc2ccccc2)C2=CC3CCC(C2)N3C)cc(OC)c1OC (stereo unspecified),inactive,inactive,inactive,inactive,inactive,–,inactive,inactive,inactive,inactive,inactive,inactive,inactive,inactive,inactive,inactive,–,–,54% (active),–
COc1ccc(CN2CCN(Cc3ccc(C(F)(F)F)cc3)CC2)c(OC)c1,inactive,inactive,inactive,inactive,–,–,inactive,inactive,inactive,inactive,inactive,inactive,–,inactive,inactive,inactive,95% (active),23% (active),41% (active),–
Cc1cccc(NC(=O)CSc2nnc(-c3cc(C)n(-c4ccccc4)c3C)o2)c1C,inactive,inactive,inactive,inactive,–,inactive,inactive,inactive,inactive,inactive,inactive,inactive,–,inactive,inactive,inactive,78% (active),16.2% (active),–,–
COCC(C)NC(C(=O)Nc1ccc(Cl)c([N+](=O)[O-])c1)c1ccccc1 (stereo unspecified),inactive,inactive,inactive,inactive,–,inactive,inactive,inactive,inactive,inactive,inactive,inactive,inactive,inactive,inactive,inactive,87% (active),–,–,–
Cc1ccc(Cn2c(=N)n(CC(O)c3ccco3)c3ccccc32)cc1 (stereo unspecified),inactive,inactive,inactive,inactive,–,–,inactive,inactive,–,inactive,inactive,inactive,–,inactive,inactive,inactive,94% (active),17.1% (active),63% (active),37% (active)
CN(C)c1ccc([N+](=O)[O-])cc1C(=O)NCC(c1ccco1)N(C)C (stereo unspecified),inactive,inactive,inactive,inactive,–,inactive,inactive,inactive,inactive,inactive,inactive,inactive,inactive,inactive,inactive,inactive,58% (active),–,–,–
Cc1ncsc1CCOC(=O)C12CC3CC(CC(C3)C1)C2,inactive,inactive,inactive,inactive,–,inactive,inactive,inactive,inactive,inactive,inactive,inactive,–,inactive,inactive,inactive,94% (active),17.8% (active),–,–
CCCCn1c(NCc2ccc(N(C)C)cc2)nc2ccccc21,inactive,inactive,inactive,inactive,–,–,inactive,inactive,–,inactive,inactive,inactive,–,inactive,inactive,inactive,93% (active),24.4% (active),50% (active),51.5% (active)
Cc1oc(-c2ccoc2)nc1CN(Cc1ccccc1)CC1CC1,inactive,inactive,inactive,inactive,–,inactive,inactive,inactive,inactive,inactive,inactive,inactive,inactive,inactive,inactive,inactive,95% (active),–,–,–
Cn1cc(CNCC2CCCO2)c(-c2ccc(Oc3ccccc3)cc2)n1 (stereo unspecified),inactive,inactive,inactive,inactive,–,inactive,inactive,inactive,inactive,inactive,inactive,inactive,–,inactive,inactive,inactive,92% (active),45.9% (active),–,–
C=CCN1CCN(C(c2cccc(OC)c2OC)c2nnnn2CCC(C)C)CC1 (stereo unspecified),inactive,inactive,inactive,inactive,–,inactive,inactive,inactive,inactive,inactive,inactive,inactive,inactive,inactive,inactive,inactive,51% (active),–,–,–

Structure (SMILES),outcome [1],outcome [2],outcome [3],outcome [4],outcome [5],outcome [6],outcome [7],outcome [8],outcome [9],outcome [10],outcome [11],outcome [12],outcome [13],outcome [14],outcome [15],outcome [16],inhibition [5],inhibition [13],inhibition [6],inhibition [9]
COc1ccc2nc(NCc3ccccc3)[nH]c2c1,inactive,inactive,inactive,inactive,–,–,inactive,inactive,inactive,inactive,inactive,inactive,–,inactive,inactive,inactive,94% (active),23.6% (active),50% (active),–
COc1cc2ccccc2c2c1CCCC2=O,inactive,inactive,inactive,inactive,–,inactive,inactive,inactive,inactive,inactive,inactive,inactive,–,inactive,inactive,inactive,85% (active),26.2% (active),–,–
N=c1c2c(n(Cc3ccccc3)c3c1CCC3)CCC2,inactive,inactive,inactive,inactive,–,inactive,inactive,inactive,–,inactive,inactive,inactive,–,inactive,inactive,inactive,65% (active),37.3% (active),–,53.5% (active)
CSC1=NC2(CCCCC2)C2=C(CCCC2)N1,inactive,inactive,inactive,inactive,–,inactive,inactive,inactive,inactive,inactive,inactive,inactive,–,inactive,inactive,inactive,96% (active),33% (active),–,–
CCc1ccc2nc3nc(C)cc(C)c3c(N)c2c1,inactive,inactive,inactive,inactive,–,–,inactive,inactive,–,inactive,inactive,inactive,–,inactive,inactive,inactive,96% (active),15.6% (active),41% (active),27% (active)
CCCn1c(=O)c2ccccc2n2c(SCCOc3ccc(C)cc3)nnc12,inactive,inactive,inactive,inactive,–,inactive,inactive,inactive,inactive,inactive,inactive,inactive,–,inactive,inactive,inactive,77% (active),46.3% (active),–,–
CN(C)CCCNc1c2ccccc2nc2ccccc12,inactive,inactive,inactive,inactive,–,–,inactive,inactive,inactive,inactive,inactive,inactive,–,inactive,inactive,inactive,94% (active),22.7% (active),62% (active),–
COc1cccc(N2CC(O)=C(c3nc4ccccc4c(=O)[nH]3)C2=N)c1,inactive,inactive,inactive,inactive,–,–,inactive,inactive,inactive,inactive,inactive,inactive,–,inactive,inactive,inactive,74% (active),37.5% (active),47% (active),–
Cc1[nH]c2ccc(C(=O)OC(C)C(=O)N(C)c3ccccc3)cc2c1C (stereo unspecified),inactive,inactive,inactive,inactive,inactive,inactive,inactive,inactive,inactive,inactive,inactive,inactive,inactive,inactive,inactive,inactive,–,–,–,–
O=C(O)c1cc(NN=C2c3ccccc3-c3ccccc32)ccc1Cl,inactive,inactive,inactive,inactive,–,inactive,inactive,inactive,–,inactive,inactive,inactive,–,inactive,inactive,inactive,98% (active),11.8% (active),–,32% (active)
CC(C)CN(CC(C)C)c1nc(N)c(C#N)c(CC#N)c1C#N,inactive,inactive,inactive,inactive,–,inactive,inactive,inactive,inactive,inactive,inactive,inactive,–,inactive,inactive,inactive,85% (active),39.2% (active),–,–
CCCn1nc([N+](=O)[O-])c(C(C#N)c2nc3ccccc3o2)c(Cl)c1=O (stereo unspecified),inactive,inactive,inactive,inactive,–,inactive,inactive,inactive,–,inactive,inactive,inactive,–,inactive,inactive,inactive,96% (active),39.9% (active),–,28% (active)
c1ccc(-c2nc(NCc3ccco3)c3ccccc3n2)nc1,inactive,inactive,inactive,inactive,–,–,inactive,inactive,–,inactive,inactive,inactive,–,inactive,inactive,inactive,93% (active),22.1% (active),74% (active),34.5% (active)
CN(C)CCCN(Cc1cc2cc3c(cc2[nH]c1=O)OCO3)C(=S)NCc1ccco1,inactive,inactive,inactive,inactive,–,–,inactive,inactive,inactive,inactive,inactive,inactive,–,inactive,inactive,inactive,93% (active),26.8% (active),69% (active),–
Cc1cc(N2CCCCCC2)nc2ccccc12,inactive,inactive,inactive,inactive,–,–,inactive,inactive,inactive,inactive,inactive,inactive,–,inactive,inactive,inactive,87% (active),15.6% (active),55% (active),–
